The test system of the experiment is VDR:RXRa (NR concentration 270 nM, RXRa partner concentration 90 nM). The experiment in a line: PBM binding z-score (relative to random genomic background probes); higher = stronger binding; sequences stand for … in GC…GCGATTGACAGCGTAGAATGAAGG
The procedure:
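Protein-binding microarray (Agilent 4x180K custom design, double-stranded 60-nt probes: 5' GC cap, 34-nt variable region, 24-nt constant primer region; full probe sequence given). Purified or IVT nuclear receptor:RXRα heterodimers (3:1 NR:RXRα, mostly 270:90 nM) or homodimers were incubated for 1 h in PBS with 2% milk and no ligand, then detected with Alexa488 antibodies. Fluorescence from o1-orientation probes (~5 replicates averaged) was converted to z-scores against 500 random hg19 background probes. Variable regions are seed direct-repeat (DR0–DR5) sites, all their single-nucleotide variants and half-site ablations.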
Turning to GCATATAGGTAATCCAAGGTGAAAGTCCGATTGT, the PBM binding z-score was 0.373.

For AGAACGAGGGCAATGAGCTGATAGCACGGGTGGC, the PBM binding z-score is -0.0572.

For GGTCGGAGGACAAGGTCAGAGCTTTGTCCGTAGA, the PBM binding z-score is 1.78.

ACCTCTAGGTAACAAGTTCAGTGAAAGAGAGGAC came in with a PBM binding z-score of 1.59.

Take AGATTGAGGTTATTAAGATCAGGGAATTGCGGTC: the PBM binding z-score stood at 2.28.

GGAATGAGGGCAAAGTTGATAGCATCTGTCGACG: the PBM binding z-score came to 1.82.

For the sequence ACTAGCAGGCCAAGTTTGGGTCACTCAAACAAAG, the PBM binding z-score is 0.525.

TGAATGAGGTAATAAGATCAGGGAACGTTGCAAA registered a PBM binding z-score of -0.334.

ATCTCTAGCTAAAGATAGTTCAGTGAATGCAAAT gave a PBM binding z-score of 0.182.

CGTCAAAGTTCAACTAAGGTAAAGTAAAGCACGC had a PBM binding z-score of 4.64.

AGAATGAGGTTAAGATCAGCGAAACAGAATACAT displayed a PBM binding z-score of 0.872.

On to ACTTACGGGTCAACGAGGTGATAGCACGCGTATA, for which the PBM binding z-score is 6.61.

ATCGAATGGTCGACGAGGTGAGTATACACCGTTT displayed a PBM binding z-score of 0.0601.

The sequence ACCAGTTGGTCAGCTGAGGTCACACACAATTCGG displayed a PBM binding z-score of 4.45.

In turn, GGAACTAGGGCAAGTTGATAGCAGAGTTTGATGG registered a PBM binding z-score of -0.183.

Sequence CCTCAGAGGACAACAGGAGGTCAGAGCTGCCAGA returned a PBM binding z-score of 2.34.

Consider ATCTCTAGGTAAAGATAGTTCAGCGAATGCAAAT, for which the PBM binding z-score amounted to 1.08.

On to CGTCCAAGGTCAAAGGTCAGTGAAGAGATGACGG, for which the PBM binding z-score was determined as 6.76.

CGTCCAAGTTCAACTAAGGTAACGTAAAGCACGC came in with a PBM binding z-score of 4.16.

In the case of TCCCGGAGGACACGAAGGTCAGAGCTTTCCAGAG, the PBM binding z-score turned out to be 2.15.

The sequence CCTAGCAGGCCAATATGGGTCACTCAAGGCTTGA displayed a PBM binding z-score of 0.862.

The sequence CGAACTAGGTCATTGACAGGACATTGAATAGTAA came in with a PBM binding z-score of 3.1.

In the case of ATATGTAGGTTAGCTGGGGCCATTCAGACTAGGC, the PBM binding z-score is 1.97.

As for CCTGACGGGTCACTGACAGGTTATAGCATTTGGA, the PBM binding z-score turned out to be 2.94.

In the case of TCTATTAGTTGATTAGGGCTACCGAAACAGCGGA, the PBM binding z-score stood at 0.473.

As for CTTTACGGGTCACTCCAGGTTATAGCATCGGAGT, the PBM binding z-score is 4.46.

For TCTATTAGTTGATTAGGGCCACCGAAACAGCGGA, the PBM binding z-score was determined as 0.782.

Regarding ACATGTAGGTTAAGGGTCATTCAGGTTGGTTCGC, the PBM binding z-score was found to be 5.84.

Sequence ATATGTAGGTTAAGGGTCATTCGGGTTGGTTCGC registered a PBM binding z-score of 6.18.

For the sequence TCTTGTAGATCAAAGGTTAAAAAAGCCGAAGCCT, the PBM binding z-score stood at 1.64.

With AATACAGCGTCACTAGGCCAGAGTAGGTACGAAT, the PBM binding z-score is -0.29.

The sequence CGTCCAAGGTCAGCATGTCAGTGAAAGCGACGTG yielded a PBM binding z-score of 2.49.

In turn, CAAACTAGGTCAAGGTTAAAGTCGGTTTGTGCCA gave a PBM binding z-score of 3.2.

Consider AGAATGAGGTTACCAAAGATCATGGAAACGCTTG, for which the PBM binding z-score worked out at 1.79.

In the case of CCTATTAGTTGACCATACGGGCAACCGAAGCTCG, the PBM binding z-score was 0.598.

Sequence GCTAGCAGGTCATTTGGGTCACTCAATGACGGGC had a PBM binding z-score of 5.92.

Sequence CAAACTAGGTCACCGGAAGGTTAAAGTCCGCATG gave a PBM binding z-score of 4.29.

Turning to CGTCCAAGGTCAAAGCTCAGTGAAGAGATGACGG, the PBM binding z-score is 3.77.

In the case of ACTATTAGTTGACTTAGGGCAACCGCTACGACGC, the PBM binding z-score stood at 0.319.

For the sequence ACTAGTTGGTCAGCTGAGGTTACACACAATTCGG, the PBM binding z-score amounted to 1.59.

The values are drawn from the supplement of paper PMC6555819.
